Rows were chosen to be rich in hits. Some 3.7% of all compounds tested hit in one or more screens of this group.
FMDV antiviral: blocks foot and mouth disease virus; FMDV antiviral cell-based qHTS; Potency, µM (series often up to 57.9 µM), most hits filed as inhibitors; hit rate 1.2% among 410,000; AID 1159524; calls by dose curve; tested in HEK293T cells; further: read-out not given here; nearly all actives have a fitted effect of over 45% in size
Sm TGR inh: S. mansoni TGR enzyme inhibition; Q962Y6; purified TGR, DTNB reduction, TNB absorbance 405 nm; Potency, µM (series often up to 114 µM), hits mostly inhibitors; hit rate 3% among 360,000; AID 485364; further: nearly all actives have a fitted effect of over 60% in size
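TGR 20 nM + NADPH 100 uM (dispensed conc.), cpd preinc 15 min RT; start with NADPH (500 uM addition) then DTNB (15 mM addition). Kinetic TNB absorbance, 405 nm filter. Four-parameter Hill fit across titration.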
RE007 growth inh: less growth of the S. pombe RE007 Vpr strain; S. pombe RE007 Vpr strain, BacTiter-Glo ATP luminescence, 24 h; Potency, µM (top dose mostly 92.2 µM), hits mostly inhibitors; hit rate 0.21% among 360,000; active means well fitted falling curve with a large enough effect; inconclusive means small, poorly fitted or top-dose-only effect; inactive means no such curve, though single readings can be large or run the other way; further: nearly all actives have a fitted effect of over 50% in size
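Fission yeast strain RE007, carrying one chromosomally integrated HIV-1 vpr copy, was seeded at OD 0.01 in PMG+AL medium with 23 nL pinned compound. After 24 h at 30 °C and 99% humidity, viability was read by BacTiter-Glo luminescence.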
Tb PYK inh: T. brucei pyruvate kinase inhibition; AID 624173; TbPYK enzyme, Kinase-Glo Plus ATP luminescence, 45 min; Q57TT1; hit rate 0.12% among 410,000; Potency, µM (titrated, usually from 76.8 µM), actives largely listed as inhibitors; further: nearly all actives have a fitted effect of over 50% in size
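Glycolytic pyruvate kinase of T. brucei was incubated with substrate, test compound and 130 uM ADP for 45 minutes at room temperature. Luminescent Kinase-Glo Plus signal was measured after 10 minutes.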
A number is an active result. Unless noted, the call rests on the fitted dose curve; in most records, active means well fitted curve in the direction sought with a large enough effect; inconclusive means small, poorly fitted or top-dose-only effect, or another doubt; inactive means no such curve, though single readings can be large; an effect the other way counts as inactive or inconclusive.

Results for CCOC(=O)c1cccc(Nc2cc(C)nc(C)n2)c1 ?
FMDV antiviral: inconclusive; Sm TGR inh: inactive; Tb PYK inh: inactive

What do the screens show for `CO[C@]12C(COC(N)=O)C3=C(C(=O)C(C)=C(N)C3=O)N1CC1NC12` (some centres undefined)?
Tb PYK inh: inactive

How did COc1cccc(-c2nc(CS(=O)CC(=O)NCCCOC(C)C)c(C)o2)c1 (centres undefined) do in these assays?
FMDV antiviral: inactive; Sm TGR inh: 25µM; RE007 growth inh: inactive; Tb PYK inh: inactive

Results for CCc1nc(Nc2ccc(OC)c(OC)c2)c2nnn(Cc3ccccc3Cl)c2n1 ?
FMDV antiviral: 25µM; Sm TGR inh: inactive; RE007 growth inh: inactive; Tb PYK inh: inactive

What do the screens show for `CCn1c(=O)n(-c2ccc(C)c(F)c2)c(=O)c2sc3ccccc3c21`?
FMDV antiviral: inactive; Sm TGR inh: inactive; Tb PYK inh: inactive

How did CC(Oc1ccccc1)C(=O)NCC1Cc2cc(F)cc(-c3ccccn3)c2O1 (centres undefined) do in these assays?
FMDV antiviral: inactive

What do the screens show for `Cc1nc2ccc(C(=O)N3CCOc4ccc(CN5CCOCC5)cc4C3)cc2nc1C`?
FMDV antiviral: inactive

Results for COCCNc1ncnc2ccc(-c3c(C)noc3C)cc12 ?
FMDV antiviral: inactive

What do the screens show for `O=C(/C=C/c1ccc2c(c1)OCO2)NCCCN1CCOCC1`?
FMDV antiviral: inactive; Sm TGR inh: inactive; RE007 growth inh: inactive; Tb PYK inh: inactive

What do the screens show for `Cc1c(NN=C(C#N)C#N)c(=O)n(-c2ccccc2)n1C`?
FMDV antiviral: 14µM; Sm TGR inh: 22µM; RE007 growth inh: inactive; Tb PYK inh: inactive

Results for CCOC(=O)[C@]12Cc3c(cc(OC)c(OC)c3OC)[C@H]1N(C(C)C)C(=O)c1cc(OC)ccc12 ?
FMDV antiviral: 14.1µM; RE007 growth inh: inactive; Tb PYK inh: inactive

How did Cc1ccccc1NC(=S)c1ccc2ccccc2n1 do in these assays?
FMDV antiviral: inactive; Sm TGR inh: 50µM; RE007 growth inh: inactive; Tb PYK inh: inactive

What do the screens show for `N#Cc1ccccc1NC(=O)COC(=O)c1cccs1`?
FMDV antiviral: inactive; RE007 growth inh: inactive; Tb PYK inh: inactive

Results for COc1ccc(Cl)cc1NC(=O)c1c(NCc2ccc(C)o2)sc2c1CCC(C)C2 (centres undefined) ?
FMDV antiviral: inactive; Sm TGR inh: inconclusive; Tb PYK inh: inconclusive

How did COCC1CCCN(Cc2ccc3c(c2)CN(C(=O)c2cccnc2OC)CCO3)C1 (centres undefined) do in these assays?
FMDV antiviral: inactive

What do the screens show for `O=C(O)c1ccccc1Nc1ccc([N+](=O)[O-])cc1`?
FMDV antiviral: inactive; Sm TGR inh: inactive; RE007 growth inh: inactive; Tb PYK inh: inactive

What do the screens show for `CC(=O)c1ccc(NC(=O)c2ccc3c(c2)N(Cc2cccc(Cl)c2)C(=O)c2ccccc2S3(=O)=O)cc1`?
FMDV antiviral: inactive; Sm TGR inh: inactive; Tb PYK inh: inactive

Results for O=C(Nc1nc(-c2ccccc2)cs1)C1CCCN(S(=O)(=O)c2cccc([N+](=O)[O-])c2)C1 (centres undefined) ?
FMDV antiviral: inactive; Sm TGR inh: inactive; RE007 growth inh: inactive; Tb PYK inh: inactive

What do the screens show for `Oc1c(Br)cc(Br)cc1CNc1cccc2cccnc12`?
FMDV antiviral: inactive; Sm TGR inh: 1.8µM; RE007 growth inh: inconclusive; Tb PYK inh: inactive

What do the screens show for `C#Cc1cccc(C(=O)NCc2nc(-c3ccccc3NC(=O)C3CCCO3)oc2C)c1` (centres undefined)?
FMDV antiviral: inactive

What do the screens show for `CCOC(=O)c1c(NC(=O)CSc2cn(CCNC(=O)c3ccccc3OC)c3ccccc23)sc2c1CCCC2`?
FMDV antiviral: inactive; Sm TGR inh: inactive; Tb PYK inh: inactive

What do the screens show for `O=C1NC(c2cccnc2)Nc2sc3c(c21)CCCC3` (centres undefined)?
FMDV antiviral: inactive; Sm TGR inh: 45µM; RE007 growth inh: inactive; Tb PYK inh: inactive

How did Cc1ccc2nc(/C(C#N)=C\c3ccc(N4CCOCC4)o3)[nH]c2c1 do in these assays?
FMDV antiviral: inactive; Sm TGR inh: inconclusive; RE007 growth inh: inactive; Tb PYK inh: inactive

Results for Cc1cccc(NC(=O)c2ccc(N(Cc3ccccc3)S(C)(=O)=O)cc2)c1 ?
FMDV antiviral: 22µM; Sm TGR inh: inactive; Tb PYK inh: inactive

Results for Cc1cc(C)cc(-n2ccnc2SCC(=O)Nc2ccc(C)c(Cl)c2)c1 ?
FMDV antiviral: inactive; Sm TGR inh: inactive; Tb PYK inh: inactive

Results for CCCNC(=O)N1[C@H](c2ccc(C)s2)[C@@H](C)C(=O)[C@@H](C)[C@@H]1c1ccc(C)s1 ?
FMDV antiviral: inactive; Sm TGR inh: inactive; Tb PYK inh: inactive

What do the screens show for `CC(=O)C(=Nc1ccccc1Cl)NNc1ccc(Cl)cc1`?
FMDV antiviral: inactive; Sm TGR inh: 40µM; RE007 growth inh: inactive; Tb PYK inh: inactive

What do the screens show for `Cc1ccc(C(=O)O)cc1N1CCCC1=O`?
FMDV antiviral: inactive; Sm TGR inh: inactive; RE007 growth inh: inactive; Tb PYK inh: inactive

Results for CN(CCOC(=O)/C=C/c1ccco1)Cc1ccccc1 ?
FMDV antiviral: inactive; Sm TGR inh: 2.51µM; RE007 growth inh: inactive; Tb PYK inh: inactive

Results for COC(=O)c1c(S(=O)(=O)N2CCOCC2)c(C)n(C)c1C ?
FMDV antiviral: inactive; Sm TGR inh: inactive; RE007 growth inh: inactive; Tb PYK inh: inactive

How did Cc1ccc(-n2nc(-c3ccco3)cc2C(=O)O)cc1 do in these assays?
FMDV antiviral: inactive; Sm TGR inh: 25µM; RE007 growth inh: inactive; Tb PYK inh: inactive

Results for COCCCNC(=O)CS(=O)Cc1nc(-c2ccccc2C)oc1C (centres undefined) ?
FMDV antiviral: inactive; Sm TGR inh: 40µM; RE007 growth inh: inactive; Tb PYK inh: inactive

Results for CN(C)c1ccc(C(=O)/C=C/c2ccco2)cc1 ?
FMDV antiviral: inactive; Sm TGR inh: 45µM; RE007 growth inh: inactive; Tb PYK inh: inactive

Results for Cc1cc(Nc2ccc(F)cc2C)n2nc(C)nc2n1 ?
FMDV antiviral: inactive; Sm TGR inh: inactive; RE007 growth inh: inactive; Tb PYK inh: inactive

Results for O=C(Oc1cccc2cccnc12)c1ccc(Br)o1 ?
FMDV antiviral: inactive; Sm TGR inh: inactive; RE007 growth inh: inactive; Tb PYK inh: inactive

What do the screens show for `CCOC(=O)Cc1c(C)nc2c(-c3ccc(Cl)cc3)c(C(F)(F)F)nn2c1C`?
FMDV antiviral: inconclusive; Sm TGR inh: inactive; Tb PYK inh: inactive

Results for Cc1ccc2c(c1)N=C(c1ccccc1)CC(C(Cl)Cl)=N2 ?
FMDV antiviral: inactive; Sm TGR inh: 16µM; RE007 growth inh: inactive; Tb PYK inh: inactive

How did O=C1C=CC(=C(c2ccc(O)cc2)c2ccc(O)cc2)C=C1 do in these assays?
FMDV antiviral: 13µM; Sm TGR inh: inactive; RE007 growth inh: inactive; Tb PYK inh: inactive

Source: PubChem BioAssay (National Center for Advancing Translational Sciences (NCATS))
